Results taken from ChEMBL document CHEMBL4808148, “HDAC6 screening dataset using tau-based substrate in an enzymatic assay yields selective inhibitors and activators” (2021).
“And” between values parts separate entries of the source, which are not always exact repeats. Equal entries are not always repeated. Among all 5,600 compounds or so, about 390 (7%) showed an effect of 50% or more. What follows is part of a selection rich in strong results, with near analogues and random picks from the rest.

Target: T1, Protein deacetylase HDAC6 (Homo sapiens) (UniProt Q9UBN7)
T1 sequence (whole entry): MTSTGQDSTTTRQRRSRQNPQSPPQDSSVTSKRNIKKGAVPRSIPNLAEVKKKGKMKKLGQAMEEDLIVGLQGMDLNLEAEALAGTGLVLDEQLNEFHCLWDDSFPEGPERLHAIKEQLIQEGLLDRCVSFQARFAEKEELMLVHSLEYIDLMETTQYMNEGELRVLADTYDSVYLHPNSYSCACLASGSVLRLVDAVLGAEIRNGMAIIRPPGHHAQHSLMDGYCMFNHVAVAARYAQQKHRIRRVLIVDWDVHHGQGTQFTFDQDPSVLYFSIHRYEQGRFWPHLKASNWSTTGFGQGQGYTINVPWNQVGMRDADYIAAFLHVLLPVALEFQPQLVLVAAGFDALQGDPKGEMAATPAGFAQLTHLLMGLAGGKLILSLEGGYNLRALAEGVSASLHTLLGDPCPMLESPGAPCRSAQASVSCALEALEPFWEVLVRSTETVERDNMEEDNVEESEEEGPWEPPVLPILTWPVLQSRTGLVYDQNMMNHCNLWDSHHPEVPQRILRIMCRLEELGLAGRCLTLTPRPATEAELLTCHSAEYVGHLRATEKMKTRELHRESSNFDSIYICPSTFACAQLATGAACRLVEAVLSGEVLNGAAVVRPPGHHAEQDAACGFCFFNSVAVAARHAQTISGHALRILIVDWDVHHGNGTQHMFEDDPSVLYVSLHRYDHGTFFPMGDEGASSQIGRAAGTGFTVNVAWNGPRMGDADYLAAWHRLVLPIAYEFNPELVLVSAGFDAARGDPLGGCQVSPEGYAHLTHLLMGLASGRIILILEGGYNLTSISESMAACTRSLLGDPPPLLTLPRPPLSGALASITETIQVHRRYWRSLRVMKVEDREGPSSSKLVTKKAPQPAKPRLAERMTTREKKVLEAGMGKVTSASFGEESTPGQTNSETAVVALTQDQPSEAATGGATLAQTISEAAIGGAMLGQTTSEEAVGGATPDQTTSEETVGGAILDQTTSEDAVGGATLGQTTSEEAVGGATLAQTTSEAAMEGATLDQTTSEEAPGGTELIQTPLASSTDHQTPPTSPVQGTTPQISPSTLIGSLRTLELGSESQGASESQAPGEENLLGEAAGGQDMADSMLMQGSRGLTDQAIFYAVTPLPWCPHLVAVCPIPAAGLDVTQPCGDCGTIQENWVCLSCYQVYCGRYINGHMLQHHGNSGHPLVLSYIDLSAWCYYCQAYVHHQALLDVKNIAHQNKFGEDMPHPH
Details: at 10 µM

Row | SMILES | inhibition
1 | CCn1c2ccccc2c2cc(CNC)ccc21 | -7.52%
2 | CC(C)Oc1ccc(Cc2ccc(NC3=NCCN3)cc2)cc1 | 64%
3 | Nc1[nH]cnc2ncnc1-2 | -1.89%
4 | CCCCC(=O)O[C@]1(C(=O)CO)CC[C@H]2[C@@H]3CCC4=CC(=O)CC[C@]4(C)[C@H]3[C@@H](O)C[C@@]21C | 55.9%
5 | Cc1cccc(Nc2ccncc2S(=O)(=O)NC(=O)NC(C)C)c1 | -9.9%
6 | C=CC1=C(C)c2cc3[nH]c(cc4nc(cc5[nH]c(cc1n2)c(C)c5CCC(=O)O)C(CCC(=O)O)=C4C)c(C)c3C=C | 21.1%
7 | Cc1cc(Cl)ccc1OCCCC(=O)NO | 98.5%
8 | O=c1oc2ccccc2c(O)c1Cc1c(O)c2ccccc2oc1=O | -8.39%
9 | CCN(CC)C(C)CN1c2ccccc2Sc2ccccc21 (stereo not drawn) | 11.7%
10 | CCOC(=O)C1=C(C)NC(c2ccccc2)=C(C(=O)OCc2ccc([N+](=O)[O-])cc2)C1C#Cc1ccccc1 (stereo not drawn) | -2.41%
11 | Nc1ccc2ncnc(NCCc3ccc(Oc4ccccc4)cc3)c2c1 | 58%
12 | Cc1c(C(=O)NC2CCCCC2)sc2nc3ccc(N)cc3n12 | 49.8%
13 | Cn1c(NC[C@@H](N)Cc2ccccc2)nc(-c2ccncc2)c(-c2ccc3ccccc3c2)c1=O | 0.59%
14 | O=S(=O)(O)c1cc(O)ccc1O | -4.71%
15 | O=C1OC2(c3cc(I)c(O)c(I)c3Oc3c2cc(I)c(O)c3I)c2c(Cl)c(Cl)c(Cl)c(Cl)c21 | 69.2% and 74.6%
16 | N#C/C(=C\c1ccc(O)c(O)c1)C(=O)NCc1ccccc1 | 53%
17 | CC(C)Cc1ccc(C(C)C(=O)NO)cc1 (stereo not drawn) | 49.7%
18 | CCCc1c(OCC(O)COc2ccc3c(=O)cc(C(=O)O)oc3c2CCC)ccc(C(C)=O)c1O (stereo not drawn) | 22.7%
19 | N#Cc1ccc(N(Cc2ccc(Br)cc2)n2cnnc2)cc1 | 7.87%
20 | C[C@H](NC(=O)CNC(=O)c1cccc(Cl)c1)c1ccccc1 | 21.1%
21 | Nc1nccc(/C=C/c2ccccc2)n1 | 99.6%
22 | CC1(N)CCN(c2cnc(-c3cccc(Cl)c3Cl)c(N)n2)CC1 | 21.6%
23 | Clc1ccccc1CNC[C@H]1CC[C@H](CNCc2ccccc2Cl)CC1 | 9.4%
24 | COc1cc(NC(=O)Nc2cccc(CNC(=O)O[C@H]3CCOC3)c2)ccc1-c1cnco1 | 38.8%
25 | NC(=O)C[C@H](N)C(=O)O | 16.2%
26 | CCCC(=O)O[C@]1(C(=O)CO)CCC2[C@@H]3CCC4=CC(=O)CC[C@]4(C)C3[C@@H](O)C[C@@]21C (stereo partly drawn) | 13.5%

Row | SMILES | inhibition
27 | CCNCCCNCCCCNCCCNCC | 4.88%
28 | C/C=C1\C(=O)C[C@H]2[C@@H]3CCC4=CC(=O)CC[C@]4(C)[C@H]3CC[C@]12C | -4.59%
29 | Nc1c2c(nc3ccccc13)CCCC2O (stereo not drawn) | 7.55%
30 | OC[C@H]1O[C@@H]2O[C@H]3[C@H](O)[C@@H](O)[C@@H](O[C@H]4[C@H](O)[C@@H](O)[C@@H](O[C@H]5[C@H](O)[C@@H](O)[C@@H](O[C@H]6[C@H](O)[C@@H](O)[C@@H](O[C@H]7[C@H](O)[C@@H](O)[C@@H](O[C@H]8[C@H](O)[C@@H](O)[C@@H](O[C@H]1[C@H](O)[C@H]2O)O[C@@H]8CO)O[C@@H]7CO)O[C@@H]6CO)O[C@@H]5CO)O[C@@H]4CO)O[C@@H]3CO | -4.02%
31 | COc1cc(C(=O)NC2CCN(C)CC2)c(F)cc1Nc1ncc2c(n1)N(C1CCCC1)CC(F)(F)C(=O)N2C | 2.87%
32 | O=C1c2ccccc2-c2n[nH]c3cccc1c23 | 88.8%
33 | CCCCCCCCCCCCCCCC[N+](C)(C)Cc1ccccc1 | 36.2%
34 | O=c1[nH]c(=O)n([C@H]2C[C@H](O)[C@@H](CO)O2)cc1F | 12.7%
35 | COC(=O)Nc1nc2cc(Sc3ccccc3)ccc2[nH]1 | 65.2%
36 | COc1cc2c(cc1-c1c(C)noc1C)ncc1[nH]c(=O)n([C@H](C)c3ccccn3)c12 | 12.8%
37 | CC(C)Nc1cccnc1N1CCN(C(=O)c2cc3cc(NS(C)(=O)=O)ccc3[nH]2)CC1 | 51.2%
38 | N#C/C(=C\c1ccc(O)c(O)c1)C(N)=O | 16.6%
39 | COc1ccc(OC)c(CN(C(C)=O)c2cc(F)ccc2Oc2ccccc2)c1 | 1.27%
40 | CCN(CC)C(=O)Nc1ccc(OCC(O)CNC(C)(C)C)c(C(C)=O)c1 (stereo not drawn) | 103%
41 | O=C(Nc1ccccc1-c1cn2c(CN3CCNCC3)csc2n1)c1cnc2ccccc2n1 | 55.6%
42 | CC1(C)Oc2ccc(C#N)cc2[C@@H](N2CCCC2=O)[C@@H]1O | -9.16%
43 | Clc1ccc2c(c1)N=C(N1CCNCC1)c1ccccc1N2 | 0.45%
44 | C[C@H]1CC[C@H](n2c3cnccc3c3cnc(Nc4ccc5c(n4)CCN(C(=O)CO)C5)nc32)CC1 | -9.6%
45 | N#C/C(=C\c1ccc(O)c(O)c1)C(=O)OCCc1cccs1 | 40.4%
46 | C/C(=N\N=C(/S)N/N=C(\S)Nc1ccccc1Cl)c1ccccn1 | 41.4%
47 | COc1cc(/C=C/c2ccc(OC)cc2OC)cc(OC)c1 | 86.2%
48 | O=c1cc(N2CCOCC2)nc2c3ccccc3ccn12 | 33.6%
49 | CN1CCCN=C1/C=C/c1cccs1 | 82.3%
50 | FC(F)(F)c1cc(NC(=S)Nc2ccc(Br)cc2-c2nnn[nH]2)cc(C(F)(F)F)c1 | 74.5%
51 | O=C(Cn1ccnc1[N+](=O)[O-])NCc1ccccc1 | 32.3%
52 | O=C(O)CCc1c[nH]c2ccccc12 | 6.28%

Row | SMILES | inhibition
53 | CC(C)C(=O)c1ccc(O)c(O)c1 | -4.84%
54 | NC(=O)c1cccnc1 | 2.11%
55 | CCN(CC)CCOC(=O)C1(c2ccc([N+](=O)[O-])cc2)CCCC1 | 17.3%
56 | CC[C@@]1(O)C(=O)OCc2c1cc1n(c2=O)Cc2c-1nc1cc(F)c(C)c3c1c2[C@@H](N)CC3 | 45.5%
57 | COC(=O)Nc1ccc2[nH]cc(CCNC(C)=O)c2c1 | 44.5%
58 | COc1ccc(-c2cc(=O)c3c(OC)c(OC)c(OC)c(OC)c3o2)cc1OC | -2.26%
59 | CCCC(=O)C1(c2ccccc2)CCN(C(=O)[C@@H](Cc2ccc(OC)cc2)NC(=O)[C@@H](N)Cc2cncn2C)CC1 | 4.5%
60 | C[C@H]1[C@H](C)CC[C@]2(C(=O)O)CC[C@]3(C)C(=CC[C@@H]4[C@@]5(C)C[C@@H](O)[C@H](O)C(C)(C)[C@@H]5CC[C@]43C)[C@H]12 | -2.75%
61 | C=CCN(C)CCCCCCOc1ccc(C(=O)c2ccc(Br)cc2)c(F)c1 | 8.93%
62 | O=C(O)c1nc(=O)[nH]c(=O)[nH]1 | -2.71%
63 | COc1cccc(-c2cc(NCc3ccc4c(c3)OCO4)nc(N)n2)c1 | 68.7%
64 | Nc1nc(O)c2c(n1)NCC(CNc1ccc(C(=O)N[C@@H](CCC(=O)O)C(=O)O)cc1)N2 (stereo partly drawn) | -7.59%
65 | Nc1ncnc2[nH]nc(Nc3ccc(F)cc3)c12 | 17.6%
66 | Cc1c(-c2ccc(O)cc2)n(Cc2ccc(OCCN3CCCCCC3)cc2)c2ccc(O)cc12 | 86.2%
67 | CCCCNc1ncc2c(-c3ccc(CN4CCN(C)CC4)cc3)cn([C@H]3CC[C@H](O)CC3)c2n1 | 62.3%
68 | COC(=O)c1ccccc1-c1c2ccc(N)cc2[o+]c2cc(N)ccc12 | 2.6%
69 | CCCCC(=O)NCCc1c(Cc2ccccc2)[nH]c2ccccc12 | -8.08%
70 | Nc1c2c(nc3c1CCC3)CCCC2 | 13%
71 | Cc1cccc(C)c1NC(=O)c1ccc(N)cc1 | 7.12%
72 | CC(C)(O)CNc1nc(Nc2ccnc(C(F)(F)F)c2)nc(-c2cccc(C(F)(F)F)n2)n1 | 36.2%
73 | O=c1cc(-c2ccc(O)cc2)oc2cc(O)cc(O)c12 | 97%
74 | COc1ccc2[nH]c(-c3ccccc3)c(CCNC(C)=O)c2c1 | 9.99%
75 | C=CC[N+]12CC[C@@]34c5ccccc5N5/C=C6/[C@H]7C[C@H]8[C@@]9(CC[N@@+]8(CC=C)C/C7=C/CO)c7ccccc7N(/C=C(/[C@@H](C[C@@H]31)/C(=C\CO)C2)[C@H]54)[C@@H]69 (stereo partly drawn) | 31.2%
76 | Nc1nc(Nc2ccc(S(N)(=O)=O)cc2)nn1C(=O)c1c(F)cccc1F | 38.5%
77 | CCOC(=O)C1=CCCC[C@H]1S(=O)(=O)Nc1ccc(F)cc1Cl | -6.94%
78 | O=C(Nc1c(Cl)cncc1Cl)c1ccc(OC(F)F)c(OCC2CC2)c1 | -1.25%

Row | SMILES | inhibition
79 | CNC(=N)NC(=O)Nc1c(C)cccc1C | 27.8%
80 | COc1ccc(C(=O)NCc2cccnc2)cc1C(=O)NCc1cccnc1 | 11.5%
81 | O=C(c1cccc(Br)c1)N1CCC(N2CCCC2)CC1 | 1.11%
82 | FC(F)(F)c1cccc(-c2noc(-c3cc(-c4ccccc4)c(C(F)(F)F)s3)n2)c1 | 18.5%
83 | COC(=O)C1=C(C)NC(C)=C(C(=O)OCCSc2ccccc2)C1C (stereo not drawn) | -9.24%
84 | CN[C@@H](C)[C@H]1[C@H](O)C[C@@]2(C)[C@@H]3CC[C@H]4C(C)(C)[C@@H](NC)CC[C@@]45C[C@@]35CC[C@]12C | -3.38%
85 | CC1=NN(c2ccc(C(=O)O)cc2)C(=O)/C1=C\c1ccc(-c2cc(C)c(C)cc2[N+](=O)[O-])o1 | -7.66%
86 | O=C1C=CC(=O)C2=C1C1c3ccccc3C2c2ccccc21 | -5.86%
87 | Ic1cc(-c2ccccc2)ncn1 | 25.2%
88 | CC(C)Oc1ccc2c(=O)c3cc(C(=O)O)ccc3oc2c1 | 87.4%
89 | O=C(Nc1ccc(Cl)nc1)c1ccc(Cl)cc1 | 27.1%
90 | CC(C)NCC(O)COc1ccc(CC(N)=O)cc1 (stereo not drawn) | 4.66%
91 | O=C(O)CCC(=O)c1ccc(-c2ccccc2)cc1 | 58.7%
92 | COc1ccc(C(=O)/C(Br)=C/C(=O)O)cc1 | -2.93%
93 | C[C@@H]1O[C@@H](O[C@H]2[C@H](Oc3cc(O)c4c(c3)O[C@H](c3ccc(O)cc3)CC4=O)O[C@H](CO)[C@@H](O)[C@@H]2O)[C@H](O)[C@H](O)[C@H]1O | 11.8%
94 | Cc1cc(C)c2c(c1)[C@@H](N(Cc1cc(C(F)(F)F)cc(C(F)(F)F)c1)c1nnn(C)n1)CCCN2C[C@H]1CC[C@H](C(=O)O)CC1 | 4.11%
95 | C[C@]12C=CC(=O)C=C1CC[C@@H]1[C@@H]2[C@@H](O)C[C@@]2(C)[C@H]1CC[C@]2(O)C(=O)CO | 1.72%
96 | C[C@@H]1C[C@H]2[C@@H]3CCC4=CC(=O)C=C[C@]4(C)[C@@]3(Cl)[C@@H](O)C[C@]2(C)[C@@]1(OC(=O)c1ccco1)C(=O)CCl | -2.71%
97 | Cn1c(NCCN(CCO)CCCc2ccc([N+](=O)[O-])cc2)cc(=O)n(C)c1=O | 7.31%
98 | CCCn1c(=O)c2[nH]cnc2n(-c2ccc(Cl)cc2)c1=O | 20.4%
99 | CCN(CC)CC1CCN(c2ncc3ncnc(Nc4ccc(F)c(Cl)c4)c3n2)CC1 | 22.9%
100 | CCC(c1ccccc1)c1c(O)c2ccccc2oc1=O (stereo not drawn) | 16.2%
101 | COc1ccc(/C=C/C(=O)Nc2ccccc2C(=O)O)cc1OC | 40.8%
102 | c1ccc(-c2ccc(CNc3nc(-c4ccccn4)nnc3-c3ccccc3)cc2)cc1 | 58.9%
103 | c1ccc(-c2n[nH]cc2-c2ccnc3ccccc23)nc1 | -5.98%
